According to the supplement of paper PMC6411743:
± gives the standard deviation of the averaged measurements. Targets with the largest changes are over-represented here; the source holds about 5,400 in all.

Target: T1, UniProt Q13188|Q13188-2
T1 sequence (whole entry): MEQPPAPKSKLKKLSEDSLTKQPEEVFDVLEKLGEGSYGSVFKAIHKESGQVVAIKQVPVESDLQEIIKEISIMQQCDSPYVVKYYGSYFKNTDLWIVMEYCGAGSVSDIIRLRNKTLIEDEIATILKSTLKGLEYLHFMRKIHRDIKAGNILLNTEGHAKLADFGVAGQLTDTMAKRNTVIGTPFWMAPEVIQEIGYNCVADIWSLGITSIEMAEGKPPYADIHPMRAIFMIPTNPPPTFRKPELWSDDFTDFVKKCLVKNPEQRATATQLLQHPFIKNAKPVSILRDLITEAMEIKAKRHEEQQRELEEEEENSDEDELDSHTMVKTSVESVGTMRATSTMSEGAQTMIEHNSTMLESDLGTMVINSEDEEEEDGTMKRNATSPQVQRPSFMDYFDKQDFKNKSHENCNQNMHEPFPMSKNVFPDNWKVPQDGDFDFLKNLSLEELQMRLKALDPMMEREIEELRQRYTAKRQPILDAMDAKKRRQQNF
Assay: NP40-soluble protein abundance relative to vehicle (solubility fold change) (ratio); higher = more soluble protein in presence of GTP
Experimental: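 Solubility proteome profiling in Jurkat crude lysate. Lysate was treated with Mg-GTP (0.1-10 mM) for 10 min at room temperature and 3 min at 37 °C, then solubilised with 0.8% NP40 and benzonase, followed by ultracentrifugation. Proteins were quantified by TMT10 LC-MS/MS; the value is the NP40-soluble abundance relative to the NP40-processed vehicle, from 3 independent experiments.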

Nc1nc2c(ncn2[C@@H]2O[C@H](COP(=O)(O)OP(=O)(O)OP(=O)(O)O)[C@@H](O)[C@H]2O)c(=O)[nH]1 [guanosine triphosphate]
NP40-soluble protein abundance (concentration: 0.1mM): 0.978 ± 0.064
NP40-soluble protein abundance (concentration: 0.5mM): 0.985 ± 0.036
NP40-soluble protein abundance (concentration: 1mM): 0.98 ± 0.057
NP40-soluble protein abundance (concentration: 2mM): 0.982 ± 0.048
NP40-soluble protein abundance (concentration: 4mM): 0.96 ± 0.049
NP40-soluble protein abundance (concentration: 6mM): 0.948 ± 0.052
NP40-soluble protein abundance (concentration: 8mM): 0.972 ± 0.071
NP40-soluble protein abundance (concentration: 10mM): 0.973 ± 0.088
